# Screening data (PubChem BioAssay)
# IP6K1 inhibitor: Primary qHTS assay for small molecule inhibitors of Inositol hexaphosphate kinase 1 (IP6K1). 0.81% of 140,000 active. activity change, % (series mostly up to about 58 µM). AID 1645851, 2021. IP6K1 kinase, ADP-Glo luminescence, 2 h; stronger effect = lower value. Inositol hexakisphosphate kinase 1 (Homo sapiens), Q92551; in the data active means activity change below about -25%
#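 ADP-Glo luminescence measures ADP made by human IP6K1 during a 2 h RT reaction with ATP/IP6 (mix at 1.3 mM/130 uM); top library doses 57.5 and 19.1 uM final.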
# 3T3 cytotox: Cytotoxic Profiling in NIH 3T3 Cell Line of Diverse Libraries Using Quantitative High-Throughput Screening; NIH 3T3 viability, CellTiter-Glo ATP luminescence, 48-72 h; Potency, µM (top dose mostly 96.7 µM), hits mostly inhibitors; 4.3% of 94,000 active; AID 1345082, 2018; further: nearly all actives have a fitted effect of over 55% in size
#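 Luminescent ATP readout (CellTiter-Glo, 10 min RT) after 48 or 72 hr compound exposure of NIH 3T3 cells seeded at 400 cells/well in 1536-well format; quantitative HTS.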
# HEK293 tox: Cytotoxic Profiling in HEK 293 Cell Line of Diverse Libraries Using Quantitative High-Throughput Screening | AID 1345083, 2018 | Potency, µM (doses to about 115 µM), hits mostly inhibitors | 6.6% of 94,000 active | HEK 293 viability, ATP luminescence (CellTiter-Glo), 48-72 h; further: nearly all actives have a fitted effect of over 60% in size
#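 HEK 293 seeded at 250 cells/well receive compound via pintool. After 48 or 72 hr at 37 degree Celsius, 5% CO2 and 95% humidity, CellTiter-Glo is dispensed and luminescence read following 10 min at room temperature.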
# SNCA expr inhib: Primary qHTS assay for inhibitors of alpha-synuclein gene (SNCA) expression | HEK-293 SNCA-luciferase knock-in, luminescence, 24 h | Potency, µM (doses to about 57.2 µM), actives largely listed as inhibitors | 0.17% of 140,000 active; further: nearly all actives have a fitted effect of over 45% in size
# HEK293 viab: GF-AFC viability counterscreen for inhibitors of alpha-synuclein gene (SNCA) expression; HEK-293-SNCA-luc viability, GF-AFC fluorescence, 24 h; Potency, µM (doses to about 57.1 µM), most hits filed as cytotoxic; 0.12% of 150,000 active; AID 1671193, 2021; further: nearly all actives have a fitted effect of over 30% in size
#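 Cytotoxicity counterscreen: after 24 h compound treatment of genome-edited SNCA-luciferase HEK-293 cells, live-cell protease substrate GF-AFC read by fluorescence after 30 min; activity scaled between DMSO (0%) and medium-only (-100%), curves Hill-fitted.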
# Luciferase inh: Firefly luciferase inhibition profiling of diverse chemical library using quantitative high-throughput screening. Luciferin 4-monooxygenase (Photinus pyralis), P08659. purified P. pyralis luciferase, luminescence, biochemical. Potency, µM (series often up to 115 µM), hits mostly inhibitors. 2.5% of 76,000 active. AID 1347043, 2019; further: nearly all actives have a fitted effect of over 65% in size
# Target sequence (P08659 whole entry, looked up): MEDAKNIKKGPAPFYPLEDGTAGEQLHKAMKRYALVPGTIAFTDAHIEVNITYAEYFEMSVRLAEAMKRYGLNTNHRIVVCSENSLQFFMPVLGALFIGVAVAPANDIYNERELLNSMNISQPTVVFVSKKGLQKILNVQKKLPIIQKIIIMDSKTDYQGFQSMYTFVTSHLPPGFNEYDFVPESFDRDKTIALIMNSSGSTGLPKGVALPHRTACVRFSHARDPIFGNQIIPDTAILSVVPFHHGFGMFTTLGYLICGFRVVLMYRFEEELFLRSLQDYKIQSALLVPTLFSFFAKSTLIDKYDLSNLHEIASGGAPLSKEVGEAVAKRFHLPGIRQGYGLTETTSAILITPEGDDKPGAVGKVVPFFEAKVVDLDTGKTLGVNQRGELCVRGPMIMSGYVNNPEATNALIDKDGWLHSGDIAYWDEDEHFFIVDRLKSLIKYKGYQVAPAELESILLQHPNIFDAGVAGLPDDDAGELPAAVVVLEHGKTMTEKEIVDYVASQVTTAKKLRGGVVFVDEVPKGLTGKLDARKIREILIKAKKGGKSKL
#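 Inhibitors were tested against purified firefly luciferase in a biochemical, low-substrate format (both substrates at 10uM) and luminescence measured with a CCD imager.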
# A number is an active result; . = inactive; ? = inconclusive; / = not tested or not shown; ! = not confirmed by another sample; [ ] = remark or other dose. The list is not random: actives were taken first. Their share in the collection is about 7.3%. Unless noted, the call rests on the fitted dose curve; in most records, active means well fitted curve in the direction sought with a large enough effect; inconclusive means small, poorly fitted or top-dose-only effect, or another doubt; inactive means no such curve, though single readings can be large; an effect the other way counts as inactive or inconclusive.
SMILES,IP6K1 inhibitor,3T3 cytotox,HEK293 tox,SNCA expr inhib,HEK293 viab,Luciferase inh
O=C(O)c1cnc(-c2cc(NCc3ccccn3)nc3[nH]ccc23)c(Cl)c1,.,.,.,.,.,40µM
CC(C)c1noc(C2Cc3ccccc3N2C(=O)NC2CCCC2)n1 (centres undefined),.,32µM,.,.,.,.
COc1ccccc1NC(=O)Nc1ccc(-c2nnc3n2CCCC3)cc1,.,.,?,.,.,.
COc1ncccc1-c1ncc2c(n1)OCCN(Cc1ccc(F)cc1F)C2=O,.,?,.,.,.,.
COC1CN(C2CCN(C(=O)c3cccnc3C)CC2)C12CCOCC2 (centres undefined),.,.,.,.,.,.
O=C(Nc1ccc2c(c1)OCCO2)N1c2ccccc2CC1c1nc(C2CC2)no1 (centres undefined),.,.,?,.,.,13µM
O=C(NCC1CCCCC1)c1nc2sccn2c1-c1cccnc1,.,?,.,.,.,/
Cc1ccc(Nc2ccnc(N3CCC(C(=O)N4CCCC4)CC3)n2)cc1,.,?,?,.,.[12.5 µM],/
COCC(=O)N[C@@H]1CN(C2CCCCCC2)CC[C@@H]1CO,.,.,.,.,.,/
CC(=O)N1CCN(c2ncccc2-c2cc(-c3ccccc3)nc3c(C)noc23)CC1,.,?,.,.,.,.
O=C(CCn1cnnn1)N1CCCC(CCc2cccc(C(F)(F)F)c2)C1 (centres undefined),.,?,18µM,?,.,.
O=c1n(-c2ccc(C(F)(F)F)cc2)nc2n1CCN(Cc1ccccc1)C2,.,?,7.9µM!,.,.,.
Cc1cc(C)n(C2CCN(c3nccc(-c4ccccn4)n3)C2)n1 (centres undefined),.,.,.,.,.,44.7µM
CC1(COc2ccccc2)COc2ccc(C(=O)NCc3ccncc3)cc2N1 (centres undefined),.,?,?,.,.,.
O=C(c1cccs1)N1CCc2[nH]nc(-c3cccc(F)c3)c2C1,.,?,28.2µM,?,.,.
O=C1c2c(nc(COc3cc(F)cc(F)c3)n2Cc2ccccc2)NCCN1Cc1ccccc1F,.,25µM,?,.,.,.
O=C(NCCCc1ccccc1)c1nc2sccn2c1-c1ccccc1,.,?,?,.,.,/
COc1ccc(CC(=O)N2CC[C@@H](CC(=O)O)[C@@H](CCN3CCOCC3)C2)cc1,.,.,.,.,.,.
Cc1nnc([C@H]2CCN(Cc3c[nH]c4ccccc34)C2)o1,.,.,.,.,.,.
CC1=C[C@@H](CNC(=O)c2ccccc2)[C@H](C(C)C)C[C@H]1Cc1nnc(-c2cncn2C)o1,.,100µM,79µM,.,.,.
Clc1ccc(CN2CCC[C@H]2c2nc(-c3ccc(N4CCOCC4)nc3)no2)cc1,.,?,63µM,.,.,?
COCC(=O)NCCNC(=O)c1cccc(-c2cc(F)ccc2OC)c1,.,.,.,.,.,/
COc1ccc(NC(=O)c2ccc3c(c2)C2(CCCN(C)C2)CN3Cc2cccnc2)cc1 (centres undefined),.,32µM,.,.,.,.
CC1CCN(C(=O)c2cc3c(s2)CCN(C(=O)c2ccc(Cl)cc2)C3)CC1,.,?,39.8µM,.,.,.
C[C@]12CCC(=O)C=C1CCC[C@@H]2OC(=O)c1ccccc1,.,?,?,/,/,/
SMILES,IP6K1 inhibitor,3T3 cytotox,HEK293 tox,SNCA expr inhib,HEK293 viab,Luciferase inh
COc1cc(=O)n2c(c1C(=O)Nc1ccc(N(C)C)cc1)CCCC2,.,.,?,.,.,35µM
Cc1cc(C(=O)N2CC(Oc3ccc(-c4nc(-c5ccccc5)no4)cc3)C2)n[nH]1,.,.,.,.,.,?
COCCn1c(=O)c(C(=O)NC(C)C)nc2cccnc21,.,.,.,.,.,/
COc1ccc(-c2noc(CC3CCN(C(=O)c4ccc(OC)nc4)CC3)n2)cc1,.,?,?,.,.,.
O=C(c1cn2cc(-c3ccccc3Cl)n(CC3CC3)c(=O)c2n1)N1CCCCC1,.,.,?,.,.,.
COc1ccccc1C(=O)Nc1ccc2ncnc(N3CCCCC3)c2c1,.,?,39.8µM,?,.,.
Cc1cc(C)cc(-c2ccc(CN3CCCC(N[S+](=O)([O-])c4ccccc4)C3)cc2)c1 (centres undefined),.,?,45µM,.,.,/
CO[C@H]1C(=O)N(C(C)C)[C@H]1C1CCN(C(=O)C2CC2)CC1,.,.,.,.,.,.
COc1cccc(C(=O)NC2CCN(c3cc(-c4ccc(Cl)cc4)[nH]n3)C2)c1 (centres undefined),.,?,?,.,.,.
CN1CCN(C(=O)c2ccc(-c3ccc(N4CCCCC4)nc3)cc2)CC1,.,?,?,.,.,22µM
COCCOc1ccc2c(n1)CCN(C(=O)c1cccc(OC)c1OC)C2,.,.,.,.,.[12.5 µM],.
COCCN1CCNc2cc(-c3ccc(Oc4ccccc4)cc3)ncc2C1,.,44.7µM,50.1µM,.,.,28.2µM
COCCNC(=O)[C@H]1C[C@H](Oc2ccccc2)CN1Cc1cn(C)c2ccccc12,.,.,40µM,.,.,.
CC(C)c1ccc(NC(=O)CN2C(=O)NC3(CCOCC3)C2=O)cc1,.,.,.,.,.,.
O=C(c1ccc2ccccc2n1)N1CCC(n2cc(-c3nc(-c4ccccc4)no3)nn2)C1 (centres undefined),.,?,?,.,.,28.2µM
O=C(CN1C(=O)NC(c2ccc(Cl)cc2)C2=C1COC2=O)Nc1cccc(Br)c1 (centres undefined),.,?,20µM,?,?,?
O=C(NCc1ccc(F)cc1)C1CCc2sc(C(=O)N3CCCC3)cc2C1 (centres undefined),.,?,50µM,.,.,.
Cc1ccc2oc(CN3CCCn4nc(C(O)CN(C)C)cc4C3)c(C)c2c1 (centres undefined),.,?,?,.,.,.
CC1(COc2cccnc2)COc2ccc(C(=O)Nc3cccc(Cl)c3)cc2N1 (centres undefined),.,?,22µM,?,?,?
